Data published in PubChem BioAssay (EPA / NIEHS).
Calls of active or inactive are those of the source. Rule for the calls: active = hit-call score of the fitted dose curve at least 0.9, where 1 is the maximum; inactive = score below 0.9.

The molecules below were run on Peroxisomal acyl-coenzyme A oxidase 1 (ACOX1) gene, ACOX1 (gene 51) (assay: LTEA_HepaRG_ACOX1: Life Technologies and Expression Analysis (LTEA) Assay for Peroxisomal acyl-coenzyme A oxidase 1 (ACOX1) gene using HepaRG (AID 2283467)). Details: mRNA level, 48 h; actives raise or lower the signal.
Method: LTEA_HepaRG is a cell based, multiplexed-readout assay that uses HepaRG, a human liver cell line, with measurements taken at 48 hours after chemical dosing on a 96-well plate.LTEA_HepaRG_ACOX1 is one of 102 assay component(s) measured in the LTEA HepaRG cell culture assay. It is a marker of Steatosis.Data from the assay component LTEA_HepaRG_ACOX1 was analyzed into 1 endpoint. This assay endpoint, LTEA_HepaRG_ACOX1, was analyzed with bidirectional fitting relative to DMSO as the negative control and baseline of activity. Using a type of inducible reporter, measures of mRNA induction for gain or loss-of-signal activity can be used to understand regulation of transcription factor activity. To generalize the intended target to other relatable targets, this assay endpoint is annotated to the oxidase intended target family, where the subfamily is steatosis.
A total of 1060 chemcials from the ToxCast library were tested in eight-point concentration-response experiments. Cell culture and cytotoxicity assays were conducted at Thermo Fisher Scientific's Custom Services facility (Madison, WI). A single lot of human HepaRG cells (Thermo Fisher Scientific, Frederick, MD) was used for the cell culture experiments. 96-well format collagen type I coated plates of human HepaRG cells were prepared using established methods. Briefly, cryopreserved HepaRG cells were thawed, plated at a density of approximately 100,000 cells/well in HepaRG Thaw, Plate, and General Purpose media (HPRG770, Thermo Fisher Scientific), and incubated for 48 hours. 0.5% DMSO was selected as vehicle control to balance the requisite need of DMSO in HepaRG cultures to maintain differentiation (for example, baseline metabolism, proportions of hepatocytes vs. cholangiocytes), while enabling further hepatic receptor pathway activation (for example, PXR and CAR) in response to chemical exposure. 48 hours after plating, the culture medium was replaced with HepaRG Serum-Free Incudtion Media. Cells were exposed to each test chemical in duplicate and maintained in CO2 incubators for another 48 hours. Chemical plates were thawed to room temperature and 200x concentrations of treatment groups were prepared. 8-point conentration-reponse curves were made with the highest exposure at 100 uM, followed by half-log dilutions, all in 0.5% DMSO. Each test plate contained variouse controls, induction positive controls (1mM phenobarbital), cytotoxicity positive controls ([…] aflatoxin B1), vehicle controls (0.5% DMSO), and total lysis controls (0.5% DMSO). Cell morphology images were taken using an Essen IncuCyte FLR automated microscope, with six 96-well plates imaged in about 24 minutes. Images were captured and exported and JPEG files. Spent culture media was transfered to black-well plates for the LDH assay, and remaining media was sorted at -80 C for later use. Cells were treated with RLT buffer and frozen until shipped for gene expression analysis. Total RNA was isolated from the cell suspension in 75 uL of Buffer RLT (Qiagen, Germantown, MD 20874) by Quintiles/Expression Analysis (Durham, NC) using a custom isolation procedure. Total RNA from each plate well was transferred to a preamplification plate. Fluidigm's 96.96 Dynamic ArrayTM (Fluidigm, Amsterdam, the Netherlands) technology was used for gene expression analyses by quantitative reverse transcription polymerase chain reaction (qRT-PCR, performed by Quintiles/Expression Analysis, Durham, NC)89. Standard TaqManTM Assays (Applied Biosystems/ThermoFisher Scientific, Foster City, CA) were used to assess the expression of 93 genes selected based on their selectivity and sensitivity to important hepatic receptors known to be modulated by environmental chemicals; importance in human hepatocyte functionality; and hepatotoxicity. […]
`CNCc1ccc(NC(=O)c2c[nH]c3c2C(=O)CCC3)cc1` was tested, and the outcome was “inactive”. For `O=P(OC(CCl)CCl)(OC(CCl)CCl)OC(CCl)CCl`, the outcome was “inactive”. For `COCCOCCOCCOC`, the outcome was “inactive”. With `Fc1ccccc1[C@@H](F)COC1CCC(Nc2ncnc3[nH]ncc23)CC1` (stereo not given in full) the AC50 was 34.1 µM (active). `CC[C@H]1OC(=O)[C@H](C)[C@@H](O[C@H]2C[C@@](C)(OC)[C@@H](O)[C@H](C)O2)[C@H](C)[C@@H](O[C@@H]2O[C@H](C)C[C@H](N(C)C)[C@H]2O)[C@](C)(O)C[C@@H](C)C(=O)[C@H](C)[C@@H](O)[C@]1(C)O` was tested, and the outcome was “inactive”. With `COc1ccc(/C=C/S(=O)(=O)NC(=O)c2ccc(C)cc2Cl)cc1` the outcome was “inactive”. For `COc1ccc(-n2nc(C(F)F)cc2-c2ccc(S(C)=O)cc2)cc1` (stereo not given), the outcome was “inactive”. `CCCN(C1CCN(C(=O)C2CCNCC2)CC1)[C@@H]1CCc2ccc(OC)cc2C1` was tested, and the AC50 was 33.1 µM (active). `CCOC(=O)CC(CC(=O)OCC)(OC(C)=O)C(=O)OCC` was tested, and the outcome was “inactive”. `O=C(O)CCN(C1(C(=O)NO)CCCC1)S(=O)(=O)c1ccc(Oc2ccc(F)cc2)cc1` was tested, and the outcome was “inactive”. With `CCOc1cccc(-n2cc(C(=O)N3CCN(c4cc(C(=O)O)c5ccccc5c4)CC3)nc2-c2ccc(C)cc2)c1` the AC50 was 70.1 µM (active). `O=c1n(CC2CO2)c(=O)n(CC2CO2)c(=O)n1CC1CO1` (stereo not given) was tested, and the outcome was “inactive”. With `Cc1ccc(C)c(O)c1` the outcome was “inactive”. In the case of `Cc1c(-c2cccnc2)c2ccccc2n1CCCCC(=O)O`, the outcome is reported as “inactive”. For `O=C1CCCCCN1`, the outcome was “inactive”. `C[C@](N)(Cc1ccc(O)c(O)c1)C(=O)O` was tested, and the outcome was “inactive”. With `CCc1cc(SCc2sc(-c3ccc(C(F)(F)F)cc3)nc2CN2CCN(c3ccc(OC)cc3)CC2)ccc1OCC(=O)O` the AC50 was 92.7 µM (active). With `CCOC(=O)COc1ccc2c(c1)CC(NCC(O)c1cccc(Cl)c1)CC2` (stereo not given) the outcome was “inactive”. With `CCCC(=O)OCC` the outcome was “inactive”. With `C1N2CN3CN1CN(C2)C3` the outcome was “inactive”. `CNS(=O)(=O)c1cc(C(=O)N2CCC(CCN3C4CCC3CC(n3c(C)nc5ccccc53)C4)(c3cccc(F)c3)CC2)c(Cl)cc1F` (stereo not given) was tested, and the AC50 was 13.3 µM (active). `CCCCC(CC)COC(=O)CCCCCCCCC(=O)OCC(CC)CCCC` (stereo not given) was tested, and the outcome was “inactive”. With `O=C(O)CC(O)C(=O)O` (stereo not given) the outcome was “inactive”. With `CC(O)CN(CCN(CC(C)O)CC(C)O)CC(C)O` (stereo not given) the outcome was “inactive”. For `COc1cccc(-c2ccc(/C=C\CN3CCCCCC3)cc2Cl)c1`, the AC50 was 45.2 µM (active). In the case of `Oc1ccc2c(c1)-c1ccccc1C2`, the outcome is reported as “inactive”. `O=C1CCC(N2C(=O)c3ccccc3C2=O)C(=O)N1` (stereo not given) was tested, and the outcome was “inactive”. With `O=C(O)c1cccc(Oc2ccccc2)c1` the outcome was “inactive”. In the case of `CN(C)c1ccc(N=NS(=O)(=O)O)cc1`, the AC50 is reported as 12.9 µM (active). For `CC(C)CCO`, the outcome was “inactive”. In the case of `CCOCCO`, the outcome is reported as “inactive”. In the case of `C=CC(=C)CCC=C(C)C`, the outcome is reported as “inactive”. For `CC(C)(O)c1coc(S(=O)(=O)NC(=O)Nc2c3c(cc4c2CCC4)CCC3)c1`, the outcome was “inactive”. With `C1=CCCC=CCCC=CCC1` the outcome was “inactive”. For `CCOCCOCCOCCO`, the outcome was “inactive”. In the case of `Nc1cccc(N)c1`, the outcome is reported as “inactive”. `CCOC(=O)c1ccc(C2CCC(NC[C@H](O)COc3ccc(O)c(NS(C)(=O)=O)c3)CC2)cc1` (stereo not given in full) was tested, and the outcome was “inactive”. `COC(=O)CC(=O)OC` was tested, and the outcome was “inactive”. For `CC/C(=C\C(=N/O)C(N)=O)C(C)[N+](=O)[O-]` (stereo not given), the outcome was “inactive”. `NC(=O)NO` was tested, and the outcome was “inactive”.
